Experimental data from the supplement of paper PMC11732987, “Enantioselective OTUD7B fragment discovery through chemoproteomics screening and high-throughput optimisation” (Communications Chemistry, 2025).

How the values were obtained:
Experiment in all cases: log2 ratio of Biotin-Ahx-Ub-VS probe labelling (fragment/DMSO); higher = less target engagement (more negative = stronger competition), active = hit call of the paper (q ≤ 0.05, log2 ratio ≤ -1)
Settings in all cases: compound concentration: 200 uM; treatment time: 3 h
OTUD6B = molecular target: T1, OTUD6B (UniProt Q8N6M0)
T1 sequence (whole entry): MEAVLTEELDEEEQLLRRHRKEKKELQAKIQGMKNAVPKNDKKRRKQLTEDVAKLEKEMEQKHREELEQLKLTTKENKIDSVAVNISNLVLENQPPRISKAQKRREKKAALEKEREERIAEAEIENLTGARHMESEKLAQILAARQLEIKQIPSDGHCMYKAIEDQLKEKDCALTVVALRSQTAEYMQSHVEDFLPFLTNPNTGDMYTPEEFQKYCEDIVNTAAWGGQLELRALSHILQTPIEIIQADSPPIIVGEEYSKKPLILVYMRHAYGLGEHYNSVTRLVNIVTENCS
Procedure, shortened: (§1)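 HEK293T lysate (495 µg per sample, in Tris/CHAPS/IGEPAL buffer with protease inhibitors) was treated in triplicate with fragment at 200 µM or with DMSO for 3 h. It was then treated with Biotin-Ahx-Ub-VS (0.5 µM final) for 1 h. Labelled DUBs were NeutrAvidin-enriched, digested with LysC and trypsin, and run by diaPASEF LC-MS/MS. Spectronaut label-free quantities were global-median-normalised. Values are average log2 ratios fragment/DMSO by unpaired t-test, using proteins with ≥2 unique peptides.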

OTUD7B = molecular target: T2, OTUD7B (UniProt Q6GQQ9)
T2 sequence (whole entry): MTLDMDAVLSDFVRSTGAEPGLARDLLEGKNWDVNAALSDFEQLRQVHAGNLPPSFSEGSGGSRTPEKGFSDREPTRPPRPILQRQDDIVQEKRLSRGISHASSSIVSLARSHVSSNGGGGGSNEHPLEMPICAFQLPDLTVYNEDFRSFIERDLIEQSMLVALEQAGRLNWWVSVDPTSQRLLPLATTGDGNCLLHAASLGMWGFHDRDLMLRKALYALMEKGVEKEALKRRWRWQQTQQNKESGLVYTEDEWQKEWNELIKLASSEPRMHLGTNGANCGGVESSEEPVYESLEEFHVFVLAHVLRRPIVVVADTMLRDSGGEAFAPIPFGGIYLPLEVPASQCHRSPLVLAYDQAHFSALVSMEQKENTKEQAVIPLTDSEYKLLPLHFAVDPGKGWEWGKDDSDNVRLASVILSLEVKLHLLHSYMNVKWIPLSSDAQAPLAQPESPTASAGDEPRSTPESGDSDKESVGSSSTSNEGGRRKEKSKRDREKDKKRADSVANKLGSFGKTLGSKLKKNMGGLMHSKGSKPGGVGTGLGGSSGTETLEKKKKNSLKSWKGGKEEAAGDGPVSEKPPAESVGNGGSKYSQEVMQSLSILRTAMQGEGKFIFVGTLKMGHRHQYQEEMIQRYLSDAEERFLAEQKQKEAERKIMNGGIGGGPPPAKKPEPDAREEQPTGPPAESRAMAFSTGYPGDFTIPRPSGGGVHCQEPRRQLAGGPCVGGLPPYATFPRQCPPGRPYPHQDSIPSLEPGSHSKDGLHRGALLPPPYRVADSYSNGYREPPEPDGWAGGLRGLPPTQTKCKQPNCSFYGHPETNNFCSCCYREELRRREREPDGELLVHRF
Procedure, shortened: as §1

PRPF8 = PRPF8 (UniProt Q6P2Q9)
Procedure, shortened: as §1

PSMD7 = molecular target: T3, PSMD7 (UniProt P51665)
T3 sequence (whole entry): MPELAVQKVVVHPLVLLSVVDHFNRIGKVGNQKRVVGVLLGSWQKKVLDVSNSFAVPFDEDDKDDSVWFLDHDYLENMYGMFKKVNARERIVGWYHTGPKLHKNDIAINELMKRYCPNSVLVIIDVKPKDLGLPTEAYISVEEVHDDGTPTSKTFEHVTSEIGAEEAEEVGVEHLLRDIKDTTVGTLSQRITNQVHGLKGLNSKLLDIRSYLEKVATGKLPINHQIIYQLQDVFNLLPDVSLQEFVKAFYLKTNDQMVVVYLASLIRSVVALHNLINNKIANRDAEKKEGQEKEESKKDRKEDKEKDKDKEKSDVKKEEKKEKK
Procedure, shortened: as §1

UCHL1 = UCHL1 (UniProt P09936)
Procedure, shortened: as §1

UCHL3 = molecular target: T4, UCHL3 (UniProt P15374)
T4 sequence (whole entry): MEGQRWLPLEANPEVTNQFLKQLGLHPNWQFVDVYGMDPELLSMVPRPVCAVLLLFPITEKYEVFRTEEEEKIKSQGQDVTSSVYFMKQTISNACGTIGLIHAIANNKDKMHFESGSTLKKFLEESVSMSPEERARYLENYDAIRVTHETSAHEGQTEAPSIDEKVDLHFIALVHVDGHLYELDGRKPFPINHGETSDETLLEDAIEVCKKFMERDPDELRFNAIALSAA
Procedure, shortened: as §1

UCHL5 = molecular target: T5, UCHL5 (UniProt Q9Y5K5)
T5 sequence (whole entry): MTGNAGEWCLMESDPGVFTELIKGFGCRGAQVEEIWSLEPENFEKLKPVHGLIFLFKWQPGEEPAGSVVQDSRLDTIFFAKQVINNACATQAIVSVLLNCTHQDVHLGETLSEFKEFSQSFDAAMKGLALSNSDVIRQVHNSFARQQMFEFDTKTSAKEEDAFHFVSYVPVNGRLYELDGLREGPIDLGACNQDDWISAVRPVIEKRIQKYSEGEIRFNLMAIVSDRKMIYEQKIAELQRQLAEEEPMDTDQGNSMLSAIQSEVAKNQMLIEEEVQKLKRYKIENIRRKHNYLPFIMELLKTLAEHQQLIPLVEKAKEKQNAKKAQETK
Procedure, shortened: as §1

USP10 = USP10 (UniProt Q14694)
Procedure, shortened: as §1

USP15 = molecular target: T6, USP15 (UniProt Q9Y4E8)
T6 sequence (whole entry): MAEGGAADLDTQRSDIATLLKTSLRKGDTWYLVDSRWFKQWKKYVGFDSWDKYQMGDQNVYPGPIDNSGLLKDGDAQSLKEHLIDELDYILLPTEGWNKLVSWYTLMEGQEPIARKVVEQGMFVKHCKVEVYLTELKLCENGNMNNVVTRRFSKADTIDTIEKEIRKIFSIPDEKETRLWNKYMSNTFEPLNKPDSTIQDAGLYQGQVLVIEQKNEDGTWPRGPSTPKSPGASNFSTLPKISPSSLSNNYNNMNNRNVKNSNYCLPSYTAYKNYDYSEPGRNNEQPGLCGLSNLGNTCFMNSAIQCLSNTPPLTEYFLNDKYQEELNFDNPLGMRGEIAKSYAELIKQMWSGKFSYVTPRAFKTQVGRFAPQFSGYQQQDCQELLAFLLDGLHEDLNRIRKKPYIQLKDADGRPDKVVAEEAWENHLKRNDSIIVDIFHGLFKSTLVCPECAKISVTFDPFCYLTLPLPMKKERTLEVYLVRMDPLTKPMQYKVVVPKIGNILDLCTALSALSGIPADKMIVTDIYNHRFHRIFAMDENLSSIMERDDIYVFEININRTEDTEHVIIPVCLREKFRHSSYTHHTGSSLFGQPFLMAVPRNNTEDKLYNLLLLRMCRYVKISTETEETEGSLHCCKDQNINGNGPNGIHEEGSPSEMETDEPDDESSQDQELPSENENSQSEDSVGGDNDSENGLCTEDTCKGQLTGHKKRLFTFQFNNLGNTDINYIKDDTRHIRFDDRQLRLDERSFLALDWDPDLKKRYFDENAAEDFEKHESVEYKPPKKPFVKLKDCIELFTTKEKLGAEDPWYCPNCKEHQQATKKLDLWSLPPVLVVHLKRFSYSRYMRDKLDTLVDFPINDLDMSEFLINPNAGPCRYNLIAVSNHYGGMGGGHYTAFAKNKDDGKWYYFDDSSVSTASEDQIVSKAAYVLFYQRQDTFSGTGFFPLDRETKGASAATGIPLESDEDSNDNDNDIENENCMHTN
Procedure, shortened: as §1

USP16 = USP16 (UniProt Q9Y5T5)
Procedure, shortened: as §1

Measured: log2 ratio of Biotin-Ahx-Ub-VS probe labelling

Sequence of USP16 (Q9Y5T5 whole entry, looked up): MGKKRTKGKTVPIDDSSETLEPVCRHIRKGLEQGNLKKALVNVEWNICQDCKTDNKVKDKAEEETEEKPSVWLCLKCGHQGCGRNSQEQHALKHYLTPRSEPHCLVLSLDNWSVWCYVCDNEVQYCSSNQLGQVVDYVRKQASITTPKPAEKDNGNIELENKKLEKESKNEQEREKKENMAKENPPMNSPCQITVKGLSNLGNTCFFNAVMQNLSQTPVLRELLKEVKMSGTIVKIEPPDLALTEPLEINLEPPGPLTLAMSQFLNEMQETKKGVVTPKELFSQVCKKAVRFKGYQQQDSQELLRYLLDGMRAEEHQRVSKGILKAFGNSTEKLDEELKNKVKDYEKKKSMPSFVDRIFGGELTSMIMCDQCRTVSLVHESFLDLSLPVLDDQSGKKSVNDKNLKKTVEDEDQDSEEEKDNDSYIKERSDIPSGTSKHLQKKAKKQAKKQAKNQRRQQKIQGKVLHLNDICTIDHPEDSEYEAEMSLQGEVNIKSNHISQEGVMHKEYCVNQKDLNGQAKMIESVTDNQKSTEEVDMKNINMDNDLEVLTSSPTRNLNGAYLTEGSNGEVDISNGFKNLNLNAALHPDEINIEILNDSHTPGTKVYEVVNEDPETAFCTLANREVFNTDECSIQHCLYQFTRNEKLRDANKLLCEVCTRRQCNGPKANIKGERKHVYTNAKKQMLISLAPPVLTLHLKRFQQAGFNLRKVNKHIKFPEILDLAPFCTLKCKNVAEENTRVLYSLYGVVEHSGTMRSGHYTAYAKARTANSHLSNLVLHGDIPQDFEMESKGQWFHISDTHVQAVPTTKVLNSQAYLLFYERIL
Sequence of UCHL1 (P09936 whole entry, looked up): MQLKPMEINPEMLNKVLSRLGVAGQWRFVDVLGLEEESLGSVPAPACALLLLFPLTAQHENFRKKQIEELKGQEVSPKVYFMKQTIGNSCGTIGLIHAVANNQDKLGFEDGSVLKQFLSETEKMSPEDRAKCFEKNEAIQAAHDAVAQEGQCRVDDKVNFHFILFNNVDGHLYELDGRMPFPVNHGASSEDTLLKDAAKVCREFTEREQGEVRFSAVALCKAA
Sequence of USP10 (Q14694 whole entry): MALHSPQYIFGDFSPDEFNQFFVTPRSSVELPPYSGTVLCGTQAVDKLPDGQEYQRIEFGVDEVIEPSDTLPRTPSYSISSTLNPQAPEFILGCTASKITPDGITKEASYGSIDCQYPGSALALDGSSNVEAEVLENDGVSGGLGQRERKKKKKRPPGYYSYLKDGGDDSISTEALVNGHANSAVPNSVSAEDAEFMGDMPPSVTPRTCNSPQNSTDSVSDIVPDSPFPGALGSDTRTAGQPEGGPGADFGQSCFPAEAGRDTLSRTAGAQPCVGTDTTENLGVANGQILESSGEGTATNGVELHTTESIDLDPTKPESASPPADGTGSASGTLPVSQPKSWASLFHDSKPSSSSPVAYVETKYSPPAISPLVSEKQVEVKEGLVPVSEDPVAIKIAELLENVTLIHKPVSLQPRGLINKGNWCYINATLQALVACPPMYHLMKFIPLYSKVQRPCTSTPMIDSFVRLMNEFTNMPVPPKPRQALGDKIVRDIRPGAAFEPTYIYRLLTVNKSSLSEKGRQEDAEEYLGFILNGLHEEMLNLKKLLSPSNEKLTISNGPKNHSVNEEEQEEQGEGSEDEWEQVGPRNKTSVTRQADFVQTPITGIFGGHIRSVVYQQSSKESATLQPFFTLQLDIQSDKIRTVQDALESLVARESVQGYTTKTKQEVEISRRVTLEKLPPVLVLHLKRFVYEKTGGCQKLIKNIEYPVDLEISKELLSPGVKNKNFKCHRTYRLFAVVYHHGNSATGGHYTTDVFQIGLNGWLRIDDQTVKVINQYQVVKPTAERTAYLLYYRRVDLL

O=C(CCl)N1CC2(CCOCC2)C1
inactive: OTUD6B -0.202 | OTUD7B -0.345 | PRPF8 -0.426 | PSMD7 -0.00344 | UCHL3 0.139 | UCHL5 -0.253 | USP10 -0.483 | USP15 -0.212 | USP16 -0.888
active: UCHL1 -1.21
